{"source": "the supplement of paper PMC10849652", "note": "Of roughly 7,900 targets only a part is listed; those with a hit were picked by preference. About 0.6% of all pairs of compound and target were hits."}
{"compound": "CS(=O)(=O)CCNCc1ccc(-c2ccc3ncnc(Nc4ccc(OCc5cccc(F)c5)c(Cl)c4)c3c2)o1 [lapatinib]", "assay": "log2 fold change, soluble protein after heating vs DMSO (PISA); higher = thermal stabilisation; K562 cells, 10 uM, 30 min; active = over 0.2 and 3.5 SD of the protein, either way, in both replicates (recomputed)", "outline": "(§1)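 K562 cells at 2×10^6 cells/mL were treated with 10 μM compound for 30 min. Aliquots were heated for 3 min across 48°C-58°C, pooled, and extracted in PBS with 0.5% NP-40 at 4°C; soluble protein was the supernatant after 21,000xg for 90 min. Soluble protein was quantified by TMTpro 16plex LC-MS/MS with channel sums equalised, and reported as log2 fold change in thermal stability against DMSO controls, with values from duplicates.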"}
{"target": "PRKCA (UniProt P17252)", "log2 fold change": "-0.027 (inactive)"}
{"target": "PPP2R5E (UniProt Q16537)", "log2 fold change": "-0.024 (inactive)"}
{"target": "PRPF38A (UniProt Q8NAV1)", "log2 fold change": "-0.035 (inactive)"}
{"target": "PNPLA8 (UniProt Q9NP80)", "log2 fold change": "-0.022 (inactive)"}
{"target": "PSMB4 (UniProt P28070)", "log2 fold change": "0.03 (inactive)"}
{"target": "PHKA1 (UniProt P46020)", "log2 fold change": "-0.109 (inactive)"}
{"target": "PKN1 isoform 2 (UniProt Q16512)", "log2 fold change": "-0.009 (inactive)"}
{"target": "PEX16 isoform 2 (UniProt Q9Y5Y5)", "log2 fold change": "0.05 (inactive)"}
{"target": "PELO (UniProt Q9BRX2)", "log2 fold change": "-0.06 (inactive)"}
{"target": "PSMC2 (UniProt P35998)", "log2 fold change": "0.059 (inactive)"}
{"target": "PCNT (UniProt O95613)", "sequence (O95613 whole entry, looked up)": "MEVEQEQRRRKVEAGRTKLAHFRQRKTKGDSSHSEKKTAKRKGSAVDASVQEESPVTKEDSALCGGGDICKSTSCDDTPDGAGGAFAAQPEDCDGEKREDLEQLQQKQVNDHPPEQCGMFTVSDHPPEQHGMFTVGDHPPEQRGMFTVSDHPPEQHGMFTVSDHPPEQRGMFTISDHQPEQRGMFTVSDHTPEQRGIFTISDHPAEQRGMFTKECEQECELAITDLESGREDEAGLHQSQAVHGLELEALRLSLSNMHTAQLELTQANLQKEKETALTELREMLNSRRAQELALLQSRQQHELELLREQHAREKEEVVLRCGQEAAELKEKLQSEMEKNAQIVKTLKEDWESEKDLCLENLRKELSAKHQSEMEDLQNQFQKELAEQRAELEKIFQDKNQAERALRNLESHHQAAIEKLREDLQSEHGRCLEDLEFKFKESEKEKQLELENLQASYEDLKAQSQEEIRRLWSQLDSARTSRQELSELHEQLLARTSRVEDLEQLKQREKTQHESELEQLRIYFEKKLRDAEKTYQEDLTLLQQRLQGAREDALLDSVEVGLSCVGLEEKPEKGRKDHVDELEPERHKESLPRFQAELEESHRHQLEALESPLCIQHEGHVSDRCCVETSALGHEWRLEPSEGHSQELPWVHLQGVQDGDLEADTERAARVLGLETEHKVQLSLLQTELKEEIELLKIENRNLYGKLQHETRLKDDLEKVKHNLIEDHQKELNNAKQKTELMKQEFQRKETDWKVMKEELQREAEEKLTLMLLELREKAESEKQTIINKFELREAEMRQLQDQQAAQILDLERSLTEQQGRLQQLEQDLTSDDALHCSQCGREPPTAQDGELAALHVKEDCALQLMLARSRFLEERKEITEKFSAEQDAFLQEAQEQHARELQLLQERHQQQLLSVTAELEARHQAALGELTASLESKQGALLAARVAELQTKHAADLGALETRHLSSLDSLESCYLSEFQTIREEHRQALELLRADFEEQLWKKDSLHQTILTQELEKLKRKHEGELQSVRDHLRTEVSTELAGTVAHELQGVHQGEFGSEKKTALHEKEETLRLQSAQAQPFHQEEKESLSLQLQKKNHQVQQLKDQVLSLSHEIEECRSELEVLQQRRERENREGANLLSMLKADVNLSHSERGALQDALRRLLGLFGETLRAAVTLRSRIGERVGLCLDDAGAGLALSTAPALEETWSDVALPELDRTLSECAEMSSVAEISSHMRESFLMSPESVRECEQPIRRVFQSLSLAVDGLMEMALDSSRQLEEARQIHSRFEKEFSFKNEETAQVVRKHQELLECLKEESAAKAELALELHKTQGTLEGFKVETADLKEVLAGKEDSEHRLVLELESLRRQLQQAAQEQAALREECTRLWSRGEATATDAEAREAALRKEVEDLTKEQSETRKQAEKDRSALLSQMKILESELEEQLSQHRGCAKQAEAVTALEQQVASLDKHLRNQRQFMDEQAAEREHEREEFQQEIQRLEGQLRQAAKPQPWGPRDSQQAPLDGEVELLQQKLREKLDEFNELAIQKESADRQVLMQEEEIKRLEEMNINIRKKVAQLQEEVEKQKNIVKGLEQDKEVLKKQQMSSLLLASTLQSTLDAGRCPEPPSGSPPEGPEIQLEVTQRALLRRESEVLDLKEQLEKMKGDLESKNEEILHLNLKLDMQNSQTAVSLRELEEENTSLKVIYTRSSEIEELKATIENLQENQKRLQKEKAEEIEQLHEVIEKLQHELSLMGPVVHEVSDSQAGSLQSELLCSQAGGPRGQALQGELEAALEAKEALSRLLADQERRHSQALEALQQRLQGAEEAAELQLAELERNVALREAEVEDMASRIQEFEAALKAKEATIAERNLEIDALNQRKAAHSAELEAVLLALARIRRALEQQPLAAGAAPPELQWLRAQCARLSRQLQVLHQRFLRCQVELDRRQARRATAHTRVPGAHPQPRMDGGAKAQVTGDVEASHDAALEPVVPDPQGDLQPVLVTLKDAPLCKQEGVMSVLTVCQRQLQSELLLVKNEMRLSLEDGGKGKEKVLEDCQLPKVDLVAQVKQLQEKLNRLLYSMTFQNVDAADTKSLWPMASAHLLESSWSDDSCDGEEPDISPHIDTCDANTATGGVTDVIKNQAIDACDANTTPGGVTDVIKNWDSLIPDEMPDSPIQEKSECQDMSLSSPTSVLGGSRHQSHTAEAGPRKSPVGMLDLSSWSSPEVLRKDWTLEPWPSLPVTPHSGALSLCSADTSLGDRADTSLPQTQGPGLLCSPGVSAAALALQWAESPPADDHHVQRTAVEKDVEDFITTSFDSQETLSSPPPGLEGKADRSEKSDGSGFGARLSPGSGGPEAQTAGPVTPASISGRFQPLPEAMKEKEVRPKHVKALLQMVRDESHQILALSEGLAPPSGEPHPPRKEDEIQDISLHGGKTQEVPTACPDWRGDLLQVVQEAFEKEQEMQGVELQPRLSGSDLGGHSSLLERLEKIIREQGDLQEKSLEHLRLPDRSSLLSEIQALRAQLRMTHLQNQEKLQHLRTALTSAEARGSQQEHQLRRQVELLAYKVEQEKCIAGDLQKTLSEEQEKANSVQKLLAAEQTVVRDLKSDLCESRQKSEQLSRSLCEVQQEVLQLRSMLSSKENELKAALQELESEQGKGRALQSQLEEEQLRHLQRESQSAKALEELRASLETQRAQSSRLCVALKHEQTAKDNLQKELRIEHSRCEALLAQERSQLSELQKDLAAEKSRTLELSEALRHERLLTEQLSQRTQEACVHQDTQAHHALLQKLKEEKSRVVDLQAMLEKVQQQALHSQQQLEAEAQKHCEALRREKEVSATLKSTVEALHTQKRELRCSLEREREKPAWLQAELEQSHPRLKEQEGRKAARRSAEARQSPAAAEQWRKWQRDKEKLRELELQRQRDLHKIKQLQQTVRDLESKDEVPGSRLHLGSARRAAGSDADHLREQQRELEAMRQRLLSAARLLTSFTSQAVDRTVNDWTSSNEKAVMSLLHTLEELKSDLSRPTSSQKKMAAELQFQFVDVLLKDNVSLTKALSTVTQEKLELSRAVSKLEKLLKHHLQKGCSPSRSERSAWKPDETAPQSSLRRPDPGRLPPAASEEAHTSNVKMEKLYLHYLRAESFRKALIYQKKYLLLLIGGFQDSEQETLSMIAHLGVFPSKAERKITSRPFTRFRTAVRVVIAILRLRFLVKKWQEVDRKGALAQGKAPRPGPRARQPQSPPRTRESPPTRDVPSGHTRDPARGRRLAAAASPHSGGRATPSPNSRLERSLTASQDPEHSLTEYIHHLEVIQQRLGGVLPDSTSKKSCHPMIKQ", "log2 fold change": "-0.174 (inactive)"}
{"target": "PELP1 (UniProt Q8IZL8)", "log2 fold change": "0.031 (inactive)"}
{"target": "PI4K2A (UniProt Q9BTU6)", "sequence (Q9BTU6 whole entry, looked up)": "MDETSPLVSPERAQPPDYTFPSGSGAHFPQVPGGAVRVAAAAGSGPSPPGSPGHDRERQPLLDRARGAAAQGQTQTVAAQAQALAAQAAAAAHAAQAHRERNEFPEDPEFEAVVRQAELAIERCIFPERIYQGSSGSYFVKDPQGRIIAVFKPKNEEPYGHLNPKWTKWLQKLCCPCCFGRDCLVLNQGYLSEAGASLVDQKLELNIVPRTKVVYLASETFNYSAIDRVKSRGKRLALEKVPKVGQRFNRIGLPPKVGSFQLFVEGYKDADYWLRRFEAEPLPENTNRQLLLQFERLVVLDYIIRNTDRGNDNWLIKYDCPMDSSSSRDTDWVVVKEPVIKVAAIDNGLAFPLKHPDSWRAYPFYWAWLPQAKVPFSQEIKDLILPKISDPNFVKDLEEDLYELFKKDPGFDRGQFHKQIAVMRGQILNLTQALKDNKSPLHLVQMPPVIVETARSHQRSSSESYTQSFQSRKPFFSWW", "log2 fold change": "0 (inactive)"}
{"target": "POLR3B (UniProt Q9NW08)", "sequence (Q9NW08 whole entry, looked up)": "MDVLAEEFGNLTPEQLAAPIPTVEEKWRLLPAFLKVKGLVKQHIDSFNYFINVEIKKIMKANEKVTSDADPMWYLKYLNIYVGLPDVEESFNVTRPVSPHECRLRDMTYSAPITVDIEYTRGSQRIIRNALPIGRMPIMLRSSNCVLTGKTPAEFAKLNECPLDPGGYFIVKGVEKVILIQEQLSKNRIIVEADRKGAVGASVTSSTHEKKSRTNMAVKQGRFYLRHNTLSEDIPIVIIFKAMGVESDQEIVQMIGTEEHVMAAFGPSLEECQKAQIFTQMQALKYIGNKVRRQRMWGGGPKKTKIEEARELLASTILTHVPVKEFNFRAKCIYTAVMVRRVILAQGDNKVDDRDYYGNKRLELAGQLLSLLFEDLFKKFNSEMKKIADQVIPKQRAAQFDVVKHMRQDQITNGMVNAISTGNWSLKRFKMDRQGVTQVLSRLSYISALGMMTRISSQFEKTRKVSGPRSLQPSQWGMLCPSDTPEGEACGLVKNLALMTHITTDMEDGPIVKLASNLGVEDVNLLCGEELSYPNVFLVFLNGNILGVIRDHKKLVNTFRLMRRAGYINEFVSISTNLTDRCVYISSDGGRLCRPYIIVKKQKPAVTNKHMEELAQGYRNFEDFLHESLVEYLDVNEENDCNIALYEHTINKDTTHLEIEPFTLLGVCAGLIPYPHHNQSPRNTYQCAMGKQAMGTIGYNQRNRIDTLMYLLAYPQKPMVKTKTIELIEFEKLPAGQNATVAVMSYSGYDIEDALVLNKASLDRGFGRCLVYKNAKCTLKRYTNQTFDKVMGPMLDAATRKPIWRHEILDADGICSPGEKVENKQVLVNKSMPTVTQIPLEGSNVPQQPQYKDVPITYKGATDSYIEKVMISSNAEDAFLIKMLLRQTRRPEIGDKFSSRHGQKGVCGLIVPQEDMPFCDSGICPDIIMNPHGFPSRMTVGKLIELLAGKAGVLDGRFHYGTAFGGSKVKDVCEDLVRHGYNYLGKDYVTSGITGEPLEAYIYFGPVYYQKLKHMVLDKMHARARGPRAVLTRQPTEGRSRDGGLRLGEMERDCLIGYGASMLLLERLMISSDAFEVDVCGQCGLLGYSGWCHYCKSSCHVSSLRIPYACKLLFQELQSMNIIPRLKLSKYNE", "log2 fold change": "0.008 (inactive)"}
{"compound": "CS(=O)(=O)N1CCN(Cc2cc3nc(-c4cccc5[nH]ncc45)nc(N4CCOCC4)c3s2)CC1 [pictilisib]", "assay": "log2 fold change, soluble protein after heating vs DMSO (PISA); higher = thermal stabilisation; K562 cells, 10 uM, 30 min; active = over 0.2 and 3.5 SD of the protein, either way, in both replicates (recomputed)", "outline": "as §1"}
{"target": "PDCD6 (UniProt O75340)", "log2 fold change": "0.038 (inactive)"}
{"target": "PRKAR1B (UniProt P31321)", "log2 fold change": "0.199 (inactive)"}
{"target": "PPP4R3B (UniProt Q5MIZ7)", "log2 fold change": "0.076 (inactive)"}
{"target": "PUF60 (UniProt Q9UHX1)", "log2 fold change": "0 (inactive)"}
{"target": "PISD (UniProt Q9UG56)", "log2 fold change": "0.036 (inactive)"}
{"target": "PJA2 (UniProt O43164)", "log2 fold change": "-0.049 (inactive)"}
{"target": "PECAM1 (UniProt P16284)", "log2 fold change": "0.12 (inactive)"}
{"target": "PTTG1 (UniProt O95997)", "sequence (O95997 whole entry, looked up)": "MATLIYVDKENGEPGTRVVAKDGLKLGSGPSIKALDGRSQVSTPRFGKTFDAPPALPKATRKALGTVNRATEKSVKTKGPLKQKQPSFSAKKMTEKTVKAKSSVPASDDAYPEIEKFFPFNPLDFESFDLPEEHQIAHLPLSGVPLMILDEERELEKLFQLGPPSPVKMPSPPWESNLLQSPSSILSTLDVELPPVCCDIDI", "log2 fold change": "-0.07 (inactive)"}
{"target": "PIK3C3 (UniProt Q8NEB9)", "log2 fold change": "0.094 (inactive)"}
{"target": "PARN (UniProt O95453)", "log2 fold change": "-0.036 (inactive)"}
{"target": "POMP (UniProt Q9Y244)", "log2 fold change": "0.031 (inactive)"}
{"target": "POLR3K (UniProt Q9Y2Y1)", "log2 fold change": "-0.04 (inactive)"}
{"target": "PPT1 (UniProt P50897)", "log2 fold change": "0.052 (inactive)"}
{"target": "PTDSS1 (UniProt P48651)", "log2 fold change": "-0.098 (inactive)"}
{"target": "PPT2 isoform 3 (UniProt Q9UMR5)", "log2 fold change": "0.024 (inactive)"}
{"target": "PIK3R1 (UniProt P27986)", "log2 fold change": "0.048 (inactive)"}
{"target": "PIR (UniProt O00625)", "log2 fold change": "0.077 (inactive)"}
{"target": "PRKCB isoform 2 (UniProt P05771)", "log2 fold change": "0.035 (inactive)"}
{"target": "POP1 (UniProt Q99575)", "log2 fold change": "-0.01 (inactive)"}
{"target": "PLBD1 (UniProt Q6P4A8)", "log2 fold change": "0.039 (inactive)"}
{"target": "PEX7 (UniProt O00628)", "log2 fold change": "0.055 (inactive)"}
{"target": "PSMC6 (UniProt P62333)", "log2 fold change": "-0.054 (inactive)"}
{"target": "PDCD2L (UniProt Q9BRP1)", "log2 fold change": "-0.062 (inactive)"}
{"target": "PRKCA (UniProt P17252)", "log2 fold change": "0.055 (inactive)"}
{"target": "PPP2R5E (UniProt Q16537)", "log2 fold change": "-0.118 (inactive)"}
{"target": "PRPF38A (UniProt Q8NAV1)", "log2 fold change": "0.085 (inactive)"}
{"target": "PNPLA8 (UniProt Q9NP80)", "log2 fold change": "0.118 (inactive)"}
{"target": "PSMB4 (UniProt P28070)", "log2 fold change": "-0.026 (inactive)"}
{"target": "PHKA1 (UniProt P46020)", "log2 fold change": "0.049 (inactive)"}
{"target": "PKN1 isoform 2 (UniProt Q16512)", "log2 fold change": "-0.007 (inactive)"}
{"target": "PEX16 isoform 2 (UniProt Q9Y5Y5)", "log2 fold change": "-0.089 (inactive)"}
{"target": "PELO (UniProt Q9BRX2)", "log2 fold change": "-0.111 (inactive)"}
{"target": "PSMC2 (UniProt P35998)", "log2 fold change": "-0.067 (inactive)"}
{"target": "PCNT (UniProt O95613)", "log2 fold change": "0.285 (inactive)"}
{"target": "PELP1 (UniProt Q8IZL8)", "log2 fold change": "-0.074 (inactive)"}
{"target": "PI4K2A (UniProt Q9BTU6)", "log2 fold change": "0.049 (inactive)"}
{"target": "POLR3B (UniProt Q9NW08)", "log2 fold change": "-0.019 (inactive)"}
